Here are results for 36 compounds from PubChem BioAssay.

The test is described as follows: mitochondrial membrane potential change in A549 cells, profiling panel, cell-based, JC-1 fluorescence, basal, 24 h, 100 nL (AID 1138).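 Further: A549 lung adenocarcinoma cells under basal conditions with no added stimulus; test concentration not given here.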 Conditions: higher = more signal.
As to `C[N+](C)(C)CCCCNC(=O)[C@H]1C[C@H]2C(=O)N3CCC[C@H]3C(=O)N2[C@H]1c1ccc(O)cc1`, the z-score is -0.515.
Under `O=S(=O)(NCCCO)c1ccc(Br)cc1` stands 0.802; under `Cc1ccc(S(=O)(=O)N2CC(C(=O)O)=CCC2c2ccccc2)cc1` (stereo unspecified), -1.33.
Then `C=CCOC(=O)[C@H]1[C@@H]2C(=O)O[C@@H](c3ccccc3)[C@@H](c3ccccc3)N2[C@@H](c2ccc(OCCOC(=O)[C@@H]3C[C@@H]4C(=O)NCC(=O)N4[C@@H]3c3ccc(O)cc3)cc2)[C@]12C(=O)Nc1ccc(I)cc12`, with -1.17; and `CC(=O)NCCCC[C@@H]1NC(=O)[C@@H]2C[C@H](C(=O)NCCCCCC[N+](C)(C)C)[C@H](c3cccc(OCCO)c3)N2C1=O`, with -0.972.
With `C/C=C/[C@H](CCn1cc([C@H](O)c2ccccc2)nn1)[Si](C)(C)c1ccc(OC)cc1`, the z-score amounted to 0.45.
Under `CCCNC(=O)[C@@]1(C)c2ccccc2C(=O)N(Cc2cc(C(F)(F)F)cc(C(F)(F)F)c2)[C@H]1c1ccc(CO)cc1` stands -0.704; under `C=C(CCCC)/C(=C/C[C@H](OC(C)=O)c1ccc(CO)o1)c1cc(C(=O)OC)ccc1OC`, -0.925; under `C=CCCN(CC#C[C@H]1Oc2ccccc2S(=O)(=O)N2CCC[C@@H]12)S(=O)(=O)c1ccc(C)cc1`, 0.957.
Then `CN1C(=O)C2C=CC(C(O)C(c3ccccc3)c3ccccc3)N(Nc3ccccc3)C2C1=O` (stereo unspecified), with 0.0496.
Under `O=C1OCCC/C=C\[C@H]2OC34C=CCN(CCN5CCOCC5)C(=O)[C@H]3N(CCO)C(=O)[C@@H]4C12` (stereo partly specified) stands -1.08; under `COCCOC(=O)N1C(=O)[C@@]2(c3cc(C#CC4(O)CCCCCC4)ccc31)[C@H](c1ccc(O)cc1)N1[C@H](c3ccccc3)[C@H](c3ccccc3)OC(=O)[C@H]1[C@@H]2C(=O)N1CCc2cc(OC)c(OC)cc2C1`, -0.506; under `COCCn1c(C(=O)N2CCCC2)cc2c1C[C@H]1CN(C(=O)c3ccccc3)[C@@](Cc3ccc(OC)cc3)(C(=O)OC)[C@@H]21`, 0.766.
As to `Cc1cc(C)c(C(O)C2C=CC3C(=O)NC(=O)C3N2Nc2ccccn2)c(C)c1` (stereo unspecified), the z-score worked out at 0.513.
Consider `CC(c1ccccc1)C(O)C1C=CC2C(=O)N(Cc3ccccc3)C(=O)C2N1n1cnnc1` (stereo unspecified), for which the z-score was -1.27.
Under `O=C(NCC(O)CO)[C@@]1(Cc2ccccc2)N=C(c2ccc(OCCCO)cc2)O[C@H]1c1ccccc1` (stereo partly specified) stands 1.44.
Under `CC(c1ccccc1)C(O)C1C=CC2C(=O)N(c3ccccc3)C(=O)C2N1Nc1ccccc1F` (stereo unspecified) stands -0.673; under `C=CC[C@@]1(C(=O)NCc2ccccc2)N=C(c2ccc(OCCCO)cc2)O[C@@H]1c1ccccc1CN=[N+]=[N-]`, 0.903; under `C=CCN1C(=O)[C@]2(Cc3ccccc31)N=C(c1ccc(OCCCO)cc1)O[C@@H]2c1ccccc1`, 0.188.
Under `CCCCC(=O)N(Cc1ccccc1F)[C@@H]1CC(C(=O)NCCO)=C[C@H](Oc2c(I)cc(CO)cc2OC)[C@H]1O` stands -1.47; under `Cc1c(NC(=O)/C(C#N)=C/C=C/c2ccccc2)c(=O)n(-c2ccccc2)n1C`, -0.158.
As for `CC(C)(C)OC(=O)CC[C@]1(C(=O)NCC(O)CO)N=C(c2ccc(OCCCO)cc2)O[C@H]1c1ccccc1CN=[N+]=[N-]` (stereo partly specified), the z-score is -0.101.
Compound `CCCC[C@@H]1C[C@H]1[C@@H](NC(=O)c1ccco1)c1ccccc1` yielded a z-score of 0.542.
`NC(=O)NCC#Cc1ccc2c(c1)[C@]1(C(=O)N2)[C@H](c2ccccc2OCCO)N2[C@H](c3ccccc3)[C@H](c3ccccc3)OC(=O)[C@H]2[C@@H]1C(=O)N1CCCCCCC1`: the z-score is -0.724.
On to `C=C(COC)C(=O)CC[C@H](OC(=O)c1cccnc1)c1ccccc1OCCO`, for which the z-score was -0.0406.
`C=C(C(=O)CC[C@@H](OC(=O)c1cccnc1)c1ccc(CO)o1)C(C)C` gave a z-score of 0.288.
Under `O=C1O[C@H](c2ccccc2)[C@H](c2ccccc2)N2[C@H]1[C@@H](C(=O)Nc1nc3ccccc3s1)[C@]1(C(=O)Nc3ccc(C#CC4=CCCCC4)cc31)[C@H]2c1ccc(OCCO)cc1` stands -2.24; under `COCCOC(=O)N1C(=O)[C@@]2(c3cc(C#Cc4ccc(OC)cc4)ccc31)[C@H](C(N)=O)[C@H]1C(=O)O[C@H](c3ccccc3)[C@H](c3ccccc3)N1[C@@H]2c1ccc(O)cc1`, -0.335.
Then `CN1C(=O)C2C(C1=O)C1C=C(c3ccc(CO)cc3)C2C(C2CC2)N1Cc1sc2ccccc2c1Cl` (stereo unspecified), with 2.26; and `CC1CC/C=C\[C@H]2OC34C=CCN(Cn5nnc6ccccc65)C(=O)[C@H]3N(CCCO)C(=O)[C@@H]4C2C(=O)O1` (stereo partly specified), with -0.198; and `O=P(NCC1(CC2(c3ccccc3)CO2)CC1)(c1ccccc1)c1ccccc1` (stereo unspecified), with 1.11.
Under `CCOC(=O)C1=CC[C@@H](c2ccccc2)N(S(=O)(=O)c2ccc(C)cc2)[C@H]1c1ccc(C#N)cc1` stands 2.11.
`COc1cc(NN2C(C(O)c3ccccc3)C=CC3C(=O)N(c4ccccc4)C(=O)C32)cc(OC)c1OC` (stereo unspecified) registered a z-score of 1.42.
Under `Cn1c2c(c3ccccc31)C(=O)C1NC2C=CC1(C)C(=O)OCc1ccccc1` (stereo unspecified) stands -0.591.
Under `Cc1ccc(S[C@]2(C(=O)NCCN3CCOCC3)CC(=O)N(C3CCCCC3)[C@@H]2c2ccc(CO)cc2)cc1` stands 1.63.
Under `COCCOC(=O)N1C(=O)[C@@]2(c3cc(C#CC4=CCCCC4)ccc31)[C@H](c1ccc(OCCO)cc1)N1[C@H](c3ccccc3)[C@H](c3ccccc3)OC(=O)[C@H]1[C@@H]2C(=O)Nc1nc2ccccc2s1` stands -2.19.
